# Assay results from PubChem BioAssay AID1345085 (National Center for Advancing Translational Sciences (NCATS), 2018).
# Inconclusive results are not listed. The source made the active and inactive calls. Calls follow the shape of the dose curve; as a rule, active = well fitted cell-killing curve with a large enough effect; inconclusive = small, poorly fitted or top-dose-only effect, or effect the other way; inactive = no such curve, though single readings can be large or run the other way.
# Test system: Es-2
# Experiment: Confirmatory qHTS for gynecologic anti-cancer compounds from libraries of approved drugs and bioactive compounds; also: nearly all actives have a fitted effect of over 55% in size
# Details: gynecologic cancer cell panel viability, ATPlite luminescence, 48 h; series mostly up to 57.6 µM; activity change, negative = viability loss: at the top concentration
# Summary of the method: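 Viability is measured as ATP-dependent luciferase light using ATPlite, read 15 min after reagent addition at room temperature. Compounds, in DMSO, span 57.5 uM down to 0.977 nM over 11 threefold steps for 48 h.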
# % is scaled to controls: 0 for no effect and ±100 for the full control effect; potency is read from the fitted curve at half-maximal effect.
Structure (SMILES),Potency,"activity change, negative = viability loss"
NC(=O)Nc1cc(-c2cccc(F)c2)sc1C(=O)NC1CCCNC1 (stereo not given),0.344 µM (active),–
COCCOc1nc(-c2ccc(Cl)c(Cl)c2)n(-c2ccc(NC(=O)CCl)cc2)n1,5.44 µM (active),–
COc1ccc2c(c1)c(CC(=O)O)c(C)n2C(=O)c1ccc(Cl)cc1,–,-5.45% (inactive)
Cn1cnc([N+](=O)[O-])c1Sc1ncnc2nc[nH]c12,15.3 µM (active),–
NS(=O)(=O)OC[C@@H]1C[C@@H](n2ccc3c(N[C@H]4CCc5ccccc54)ncnc32)C[C@@H]1O,1.72 µM (active),–
CCOC(=O)C1=C(C)NC2=C(C(=O)CC(C)(C)C2)C1c1ccc(-c2ccccc2)cc1 (stereo not given),–,-4.79% (inactive)
Cn1cnc2c(F)c(Nc3ccc(Br)cc3Cl)c(C(=O)NOCCO)cc21,6.85 µM (active),–
CCOc1cc2ncc(C#N)c(Nc3ccc(F)c(Cl)c3)c2cc1NC(=O)/C=C/CN(C)C,24.3 µM (active),–
Oc1cn2c(n1)Nc1ccc(Cl)c(Cl)c1C2,–,-1.22% [at 19.5 µM] (inactive)
O=C1Cc2cc(CCN3CCN(c4nsc5ccccc45)CC3)c(Cl)cc2N1,–,12.2% (inactive)
CC(C)Oc1ccc2c(=O)c(-c3ccccc3)coc2c1,9.68 µM (active),–
CN(NC(=O)CC(=O)NN(C)C(=S)c1ccccc1)C(=S)c1ccccc1,0.611 µM (active),–
Cc1nc(N)sc1-c1ccnc(Nc2ccc(N3CCOCC3)cc2)n1,9.68 µM (active),–
Cc1ccc(NC(=O)c2ccc(CN3CCN(C)CC3)cc2)cc1Nc1nccc(-c2cccnc2)n1,–,4.97% (inactive)
Nc1ccccc1NC(=O)c1ccc(CNC(=O)OCc2cccnc2)cc1,7.69 µM (active),–
